TROY signal inh: TROY signaling inhibition. actives 0.98% (n = 360,000). Q293 LMP1-TROYcd NF-kB luciferase reporter, 4 h. AID 1347056. inhibition, % at 10 µM;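 active = compounds whose plate-normalised and pattern-corrected inhibition of the luciferase reporter signal at the single screening dose is 50% or more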
LGR2 antag: Drosophila LGR2 receptor signaling inhibition; HEK293 LGR2, CRE-luciferase, bursicon-stimulated, 4 h; AID 720647; inhibition, % at 9.99 µM; actives 0.35% (n = 380,000);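 active = drop in luminescence signal, shown as inhibition above about 50% in the replicate tests, limit read from the data, passing the limit was not always enough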;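 note: agonist challenge used bursicon conditioned medium at about half maximal strength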
TWEAK-Fn14 inh: TWEAK-Fn14 signaling inhibition; TWEAK-stimulated Fn14 reporter cells, luciferase luminescence, 8 h; inhibition, % at 10 µM; actives 2% (n = 360,000); AID 1159606; in the data active = inhibition above about 50%
PAX8 reporter: PAX8 transcriptional activity inhibition | RMG-I TPO-luciferase reporter, SteadyGlo, 24 h | inhibition, % at 12.6 µM | actives 1.2% (n = 360,000);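 active = mean replicate inhibition at least 60% with every replicate also reaching 60%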;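 note: luciferase light reporting Pax8 driven TPO promoter activity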
EWS-Fli inh: blocks EWS/Fli oncoprotein-driven transcription. inhibition, % at 12.6 µM. A673 NR0B1-luciferase reporter, viability-normalised. actives 0.67% (n = 350,000);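 active = mean inhibition of at least 50% after viability correction, with every replicate also passing that limit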;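 note: firefly luciferase signal divided by Alamar Blue viability fluorescence both relative to DMSO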
LMP1 NFkB inh: reduces LMP1-driven NF-kappaB luciferase signal; LMP1-induced NF-kappaB luciferase reporter cells, luminescence; actives 0.69% (n = 350,000); inhibition, % at 12.5 µM; in the data active = inhibition above about 41%
Hits are given with their value; n = inactive; u = inconclusive; x = no result shown; ! = not active in a repeat. Shown are actives, neighbours in structure and some others; about 3.2% of the full set was active somewhere.

SMILES	TROY signal inh	LGR2 antag	TWEAK-Fn14 inh	PAX8 reporter	EWS-Fli inh	LMP1 NFkB inh
Cc1ccccc1S(=O)(=O)N1C[C@@H]2N[C@H](C1)C2c1ccc(-c2cccc(C#N)c2)cc1 (stereo not given in full)	x	u	x	93.6!	n	x
C[C@H](CO)N1C[C@H](C)[C@H](CN(C)C(=O)CN(C)C)Oc2cc(C#C[C@@H](C)O)ccc2S1(=O)=O	x	n	x	x	n	x
C=CC[C@@]1(C(=O)NCCCOC)N=C(c2ccc(OCCCO)cc2)O[C@@H]1c1ccccc1	x	x	x	n	n	x
Cc1ccc2nc(CSc3nc(C)cc(C)c3C#N)[nH]c2c1	59	x	n	x	x	n
CCC(=O)N(C)C[C@@H]1Oc2ncc(C3=CCCC3)cc2C(=O)N([C@H](C)CO)C[C@H]1C	x	n	x	x	n	x
COc1ncc(-c2ccc(N3C(c4ccsc4)=Cc4ccccc4C3CC(C)=O)cc2)cn1 (stereo not given)	n	n	n	n	n	x
Cc1ccoc1C(=O)Nc1ccc(CC(=O)O)cc1	n	x	76	n	x	44
COC(=O)c1sc(-c2ccc(Cl)cc2)cc1NC(=O)c1ccccc1C(=O)O	n	x	n	n	n	n
Cc1ccc(S(=O)(=O)Nc2ccc3c(c2)CC(=O)N([C@H](C)CO)C[C@H](C)[C@H](CN(C)S(=O)(=O)c2ccc(F)cc2)O3)cc1	x	n	x	79	n	x
Cc1ccc(NC(=O)c2ccc3c(c2)OCCO3)cc1	n	x	67.9	x	x	n
CN(C)C(=O)[C@@H]1[C@@H](CO)[C@@H]2Cn3c(ccc(/C=C/c4ccccc4)c3=O)[C@@H]2N1C(=O)c1cccnc1	x	n	x	n	n	x
CCc1cc(C(=O)N(CCCOC)c2c(N)n(Cc3ccccc3)c(=O)[nH]c2=O)sc1C	70.6	n	n	n	n	n
Cc1ccc(-n2ncc(Br)c(Br)c2=O)cc1	69	x	78	x	x	n
COc1ccc(-c2cc(C(=O)Nc3ccc(C)c(C)c3)no2)cc1	n	n	n	n	n	n
CC(C)(C)CC(C)(C)c1ccc(OCCOCC[N+](C)(C)Cc2ccccc2)cc1	n	n	56.6	77.9	n	n
O=C(Cc1ccncc1)Nc1ccc2c(c1)[C@@H]1C[C@@H](CC(=O)N3CCCCC3)O[C@H](CO)[C@@H]1O2	x	n	x	n	n	x
N#CC1=C(N)C(C#N)(C#N)C(c2cccnc2)C2CC(c3ccccc3)CC=C12 (stereo not given)	n	x	61.3	x	x	54.7
O=Cc1[nH]c2ccccc2c1N(C(=O)CCl)c1ccc([N+](=O)[O-])cc1	n	u	n	90	n	n
CC(=O)c1c(C)[nH]c(C(=O)OCC(=O)Nc2cc(S(=O)(=O)N3CCCC3)ccc2Cl)c1C	n	n	n	n	x	n
COCCN(C(=O)COC(=O)/C=C/c1nc2ccccc2s1)c1c(N)n(Cc2ccccc2)c(=O)[nH]c1=O	n	n	n	76.5	n	n
N#Cc1nc(NCC(F)F)nc(Nc2cc(F)cc(F)c2)n1	n	n	92	98	n	n
COCC(=O)N[C@@H]1CC[C@H](CC(=O)N2CCCCC2)O[C@H]1CO	x	n	x	n	n	x
N#Cc1c(-c2ccccc2)nc(SCC(=O)N2c3ccccc3Sc3ccccc32)[nH]c1=O	55	n	n	n	n	n
COC(=O)C[C@@H]1C[C@@H]2c3cc(NC(=O)Nc4ccccc4)ccc3O[C@@H]2[C@H](CO)O1	x	n	x	n	n	x
CC1CCN(CCC(=O)NN)CC1	n	n	n	n	n	n
SMILES	TROY signal inh	LGR2 antag	TWEAK-Fn14 inh	PAX8 reporter	EWS-Fli inh	LMP1 NFkB inh
COCCN(C(=O)COC(=O)/C=C/c1ccc2ccccc2n1)c1c(N)n(Cc2ccccc2)c(=O)[nH]c1=O	n	n	n	63.6	x	n
CCCC(=O)Nc1ccc2c(c1)OC[C@@H](C)N(C(=O)c1ccncc1)C[C@H](C)[C@@H](OC)CN(C)C2=O	x	n	x	n	n	x
O=S(=O)(c1ccc(Cl)cc1)c1cnc2ccccc2n1	n	n	59	n	n	n
C[C@@H]1CN([C@H](C)CO)C(=O)c2cc(NC(=O)Cc3ccccc3)ccc2O[C@H]1CN(C)Cc1ccc(C(F)(F)F)cc1	x	n	x	n	n	x
CCCNC(=O)C[C@H]1C[C@H]2c3cc(NC(=O)c4cccnc4)ccc3O[C@H]2[C@H](CO)O1	x	n	x	n	n	x
Cc1ccsc1/C=C/c1ccc2ccccc2n1	n	x	52	x	x	70
C=CCN1C(=O)S/C(=C/c2ccc(Sc3nc4ccccc4[nH]3)o2)C1=O	52	n	73	n	x	n
CCC1C(=O)C(C)(C)C(=O)OC1c1ccc([N+](=O)[O-])cc1 (stereo not given)	n	n	n	n	n	n
COc1ccc(COc2cc(-c3cccc(OC)c3)nc3ccc(NC(=O)c4ccc(OC)cc4)cc23)cc1	n	n	n	78	n	n
CCC(=O)Nc1ccc2c(c1)C(=O)N(C)[C@@H]1CC[C@H](CC(=O)NC3CCCC3)O[C@@H]1CO2	x	n	x	n	n	x
C[C@@H]1CN([C@H](C)CO)C(=O)c2cc(NC(=O)C3CC3)ccc2O[C@@H]1CN(C)S(C)(=O)=O	x	n	x	n	n	x
CCC(NC(=O)Nc1ccc(O)cc1)(C(F)(F)F)C(F)(F)F	n	x	n	x	x	n
C[C@H]1CCCCO[C@H](CN(C)S(=O)(=O)c2ccc(F)cc2)[C@@H](C)CN([C@@H](C)CO)C(=O)c2cc(NS(=O)(=O)c3ccc(F)cc3)ccc2O1	x	n	x	n	n	x
CO[C@H]1CN(C)C(=O)c2cc(NC(=O)C3CC3)ccc2OC[C@@H](C)N(Cc2ccccc2)C[C@H]1C	x	n	x	x	n	x
O=C(C[C@@H]1CC[C@@H]2[C@H](COC[C@@H](O)CN2C(=O)Nc2ccc(Cl)c(Cl)c2)O1)NCc1ccc(Cl)cc1	x	n	x	96	n	x
O=C(C[C@H]1C[C@@H]2c3cc(NC(=O)Nc4ccc(C(F)(F)F)cc4)ccc3O[C@@H]2[C@@H](CO)O1)NCc1ccc2c(c1)OCO2	x	n	x	65	n	x
COc1ccc2c(c1)c(=O)oc1c(C)c(OCc3cc(C(=O)O)oc3C)ccc12	n	n	79	n	n	n
O=c1oc2ccccc2cc1-c1cn2cccnc2n1	n	x	n	x	x	n
O=C(C[C@@H]1CC[C@@H](NS(=O)(=O)c2ccccc2)[C@H](CO)O1)N1CCN(c2ccccc2)CC1	x	n	x	n	n	x
Cc1nc2ccccn2c1C(=O)Nc1ccc2c(c1)OCCO2	67	x	85	n	x	n
O=C(Nc1cccc(F)c1)N1CCCCN2[C@H](C1)[C@H](c1ccc(C#CC3CC3)cc1)[C@@H]2CO	x	n	x	n	n	x
COc1ccc2c3c(n(C)c2c1)[C@@H](CO)N(Cc1cccc(Cl)c1)CC31CN(C(=O)C2CC2)C1	x	n	x	n	n	x
CCCN(C)C[C@H]1Oc2cc(C#CCC3CCCC3)ccc2S(=O)(=O)N([C@H](C)CO)C[C@H]1C	x	n	x	n	n	x
Cc1ccc(S(=O)(=O)N[C@H]2CC[C@H](CCn3cc(C4CCCC4)nn3)O[C@H]2CO)cc1	x	n	x	n	n	x
N#C/C(=C\c1ccc(F)c(F)c1)C(=O)NC1CCCCC1	n	n	n	n	n	n
CC(=O)Nc1sc2c(c1-c1nc3ccccc3s1)CCN(C(C)C)C2	n	x	n	x	x	78.2

Source: PubChem (several laboratories)
